Laboratory results: PubChem BioAssay (NCATS)
A number with no mark means an inactive call. Results filed as inconclusive are left out. Calls of active or inactive are those of the source. Unless noted, the call rests on the fitted dose curve; in most records, active means well fitted curve in either direction with a large enough effect (not every such curve was filed as active); inconclusive means small, poorly fitted or top-dose-only effect, or another doubt; inactive means flat fitted curve, though single readings scatter.

Key:
[1] = AP1 Signaling Pathway (AID 357); conditions: ME-180 AP-1-bla reporter, EGF-induced, beta-lactamase ratio, 5 h; at 17.2 µM (top of the series) unless noted;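 further: ME-180 reporter cells stimulated with EGF at its EC50 level; on the % scale 0 is the no-effect control and ±100 the full control effect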
Summary of the method: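 Titration-series screen for positive or negative modulators of EC50 EGF-induced signaling in ME-180 cells carrying an AP-1-driven beta-lactamase reporter. After 5 hours at 37 degrees Celsius, CCF4 460nm/530nm emission ratio gave %Activity; AC50 values derived.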

[2] = Stat Signaling Pathway (AID 446); conditions: ME-180 SIE beta-lactamase reporter, IL-6 stimulated, 5 h; at 17.2 µM (top of the series) unless noted;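 further: ME-180 cervical cancer cells given 40 pM IL-6 alongside compound; SIE-controlled beta-lactamase reporter measured as 460/530 nm FRET emission ratio; on the % scale 0 is the no-effect control and ±100 the full control effect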
Summary of the method: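 Normalization used AC90 stimulation (300 pM IL-6) and AC90 inhibition (125 nM pan-JAK inhibitor at 40 pM IL-6). The underlying signal is SIE-driven beta-lactamase in ME-180 cells after 5 h IL-6 exposure with compound.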

[3] = molecular target: Glucocorticoid receptor (Homo sapiens) (UniProt P04150); test: GR-GFP Redistribution (AID 450;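 active means compounds whose dose series gives a full or clear partial fitted curve of increased nuclear translocation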; further: potency means the concentration at half of the fitted maximal effect)
[4] = qHTS Assay for Identification of Small Molecule Agonists for Hypoxia Response Element Signaling Pathway (AID 914; active means well fitted activation curve with a large enough effect in the signal ratio, with a control signal flat, not every such curve was filed as active; the % refers to the signal ratio; further: potency means the concentration at half of the fitted maximal effect; on activation: % of control where 0% means no effect); conditions: ME-180 (cervical carcinoma) HRE-bla reporter, beta-lactamase ratio, CoCl2, 17 h; activation: hits give high values
Summary of the method: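 HRE-bla ME-180 assay for agonist-like enhancement of an EC50 CoCl2 stimulus: 17 h at 37 degrees Celsius, CCF4 for 2.5 h, ratiometric 460/530 nm signal converted to %Activity and fitted to AC50.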

[5] = qHTS for Inhibitors of the vitamin D receptor (VDR): Hit Validation using a Texas Red Assay (AID 602201; active means well fitted curve in the direction sought with a large enough effect; further: potency means the concentration at half of the fitted maximal effect); conditions: VDR coregulator binding, Texas Red fluorescence polarization; agonist-bound VDR ligand-binding domain
Summary of the method: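 After a 2-hour room-temperature incubation, polarization of Texas-Red emission was read (Ex 595 nm/Em 615 nm). Final mix contained 7 nM Texas Red, 1.5 uM VDR-LBD and LG19078.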

Sequence of Glucocorticoid receptor (Homo sapiens) (P04150 whole entry, looked up): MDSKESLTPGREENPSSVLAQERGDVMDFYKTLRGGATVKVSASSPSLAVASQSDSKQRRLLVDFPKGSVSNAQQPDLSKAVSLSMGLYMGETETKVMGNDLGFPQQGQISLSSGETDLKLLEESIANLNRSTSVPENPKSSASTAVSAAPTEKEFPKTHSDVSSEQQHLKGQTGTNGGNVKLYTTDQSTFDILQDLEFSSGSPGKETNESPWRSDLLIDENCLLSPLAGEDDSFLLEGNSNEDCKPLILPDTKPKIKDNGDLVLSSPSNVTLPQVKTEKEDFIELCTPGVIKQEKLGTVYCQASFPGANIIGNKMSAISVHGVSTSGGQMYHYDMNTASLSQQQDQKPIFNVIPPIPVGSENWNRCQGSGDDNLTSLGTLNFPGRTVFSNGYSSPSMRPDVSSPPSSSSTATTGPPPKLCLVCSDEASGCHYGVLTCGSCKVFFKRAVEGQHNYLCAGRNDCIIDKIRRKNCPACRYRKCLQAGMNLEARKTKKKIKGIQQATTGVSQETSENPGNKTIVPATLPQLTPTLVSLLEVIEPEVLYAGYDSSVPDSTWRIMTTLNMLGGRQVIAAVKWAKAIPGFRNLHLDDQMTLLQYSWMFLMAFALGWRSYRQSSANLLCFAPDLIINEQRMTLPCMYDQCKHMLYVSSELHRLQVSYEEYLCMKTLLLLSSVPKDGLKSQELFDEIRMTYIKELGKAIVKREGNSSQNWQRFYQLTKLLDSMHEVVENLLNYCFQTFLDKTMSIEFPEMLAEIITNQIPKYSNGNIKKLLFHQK

SMILES | activity change, negative = inhibition [1] [%] | activity, negative = inhibition [2] [%] | Potency [3] [µM] | activation [4] [%] | Potency [4] | Potency [5]
COc1ccc(C2C(C#N)=C(N)Oc3n[nH]c(C)c32)cc1CSc1ccccn1 (stereo not given) | -15.2 | -27.9 | > 20.6 | -21.4 | – | –
Cc1c(/C(O)=C2\C(=O)C(=O)N(CCCN(C)C)C2c2ccccc2)cnn1-c1ccccc1 (stereo not given) | -3.19 | 0.518 | > 20.6 | 3.31 | – | –
CC1(C)CC(=O)C=C(N=CC2=C(O)CC(C)(C)CC2=O)C1 | 4.05 | 12.2 | > 20.6 | -17.7 | – | –
CCOC(=O)c1[nH]c2ccc(OC)cc2c1NC(=O)CCN1CCC(C)CC1 | 8.62 | 8.76 | > 20.6 | -29.8 | – | –
CC1(C)CCN(Cc2ccccc2)C1CC#N (stereo not given) | -13.4 | 6.87 | > 20.6 | 7.94 | – | –
N#CC1=C(N)OC2=C(C(=O)CCC2)[C@]12C(=O)N(CC(N)=O)c1ccccc12 | 12 | 1.02 | > 20.6 | -22.1 | – | –
COc1nc(N(C)S(=O)(=O)c2ccc(C)cc2)nc(C)c1Cl | -2.26 | 5.02 | > 20.6 | -6.79 | – | –
CCOC(=O)C1=C(C)NC(SCC(=O)Nc2nc(C)cs2)=C(C#N)C1c1cccs1 (stereo not given) | -22.9 | -27.7 | > 20.6 | – | 10 µM (active) | –
c1ccc2c(c1)NC(c1ccncc1)n1c-2nc2ccccc21 (stereo not given) | -17.1 | -7.32 | > 20.6 | 15.3 | – | –
Cc1ccc(CNC(=O)c2cc3c(=O)n4ccccc4nc3n(Cc3ccco3)c2=N)cc1 | 5.13 | 22.1 | > 20.6 | – | 5.01 µM (active) | –
COc1ccc(OC)c2c(N)c(C#N)c(C(F)(F)C(F)(F)F)nc12 | 5.08 | 14 | > 20.6 | – | 10 µM (active) | –
O=C(CCN1CCc2ccccc2CC1)c1ccc2c(c1)OCCO2 | -22 | 12.8 | > 20.6 | – | – | 10 µM (active)
CCCc1cc(=O)oc2c(CN3CCN(C)CC3)c(O)c(Cl)cc12 | -0.941 | -1.37 | > 20.6 | – | 5.01 µM (active) | –
COC(=O)c1[nH]c2cc(OC)ccc2c1NC(=O)CCN1CCCC(C)(C)C1 | -14.5 | 2.32 | > 20.6 | 10.2 | – | –
CC(C)Oc1ccc(C(=O)CCN2CCCCC2)cc1 | -9.61 | -10.9 | > 20.6 | – | – | 3.98 µM (active)
Cc1cccn2c(=O)c(/C=C(\C#N)S(=O)(=O)c3ccccc3)c(N3CCN(C)CC3)nc12 | -0.352 | 3.87 | > 20.6 | -11.6 | – | –
COc1ccc(C2=CC(c3ccc(C)cc3)n3nnnc3N2)cc1 (stereo not given) | -20.8 | -14.7 | > 20.6 | – | 10 µM (active) | –
Cc1nnc2c(NC(C)C)nc3ccccc3n12 | 14.9 | -12.6 | > 20.6 | – | 10 µM (active) | –
CCOCCSc1nc2c(c(=O)[nH]c(=O)n2C)n1CCCc1ccccc1 | 3.98 | -3.21 | > 20.6 | 6 | – | –
N=c1c(C(=O)NCc2ccccc2)cc2c(=O)n3ccccc3nc2n1Cc1ccco1 | -5.29 | 19.8 | > 20.6 | – | 6.31 µM (active) | –
